Results published in PubChem BioAssay AID2094 (Broad Institute, 2009).
The campaign covered roughly 300,000 compounds. About 1,200 (0.4%) were called active. The sample holds actives, similar compounds and a random draw of the others, so the mix is not that of the screen. No stated cut-off is given here; in the data, active means activity change below about -75% (passing the limit was not always enough); inconclusive means no clear call, values can overlap the other calls.

Assay: Vibrio harveyi AI-2 quorum sensing modulators, primary screen, JMH597 strain, luminescence/OD600 ratio (AID 2094);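 further: luminescence divided by OD600 gain over 9 h not by final OD600 alone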
Settings: Vibrio harveyi JMH597 AI-2 luminescence/OD600 ratio, 9 h; at 7.5 µM; active compounds read low; 0 = neutral-control median; strain lacks LuxN and CqsS sensors

SMILES | activity change
COc1ccccc1NC(=O)COC(=O)Cc1ccc(S(=O)(=O)N2CCCCC2)s1 | 2.99% (inactive)
CN(C)c1ccc(/C=C/C(=O)c2ccc(C(C)(C)C)cc2)cc1[N+](=O)[O-] | 19.9% (inactive)
COc1ccc(-c2cc(C(=O)N(C)CC(=O)Nc3ccccc3Cl)c3ccccc3n2)cc1OC | 20% (inactive)
Cc1nn(CC(=O)Nc2ccc3c(c2)nc(CN2CCCCC2)n3C)c(=O)c2ccccc12 | 18.4% (inactive)
CC(=O)N1c2ccc(S(=O)(=O)N3CCC(C(=O)NC4CCCC(C)C4C)CC3)cc2CC1C (stereo unspecified) | 26.4% (inactive)
CC(C)(C)c1ccc(CN2C(=O)c3ccccc3S2(=O)=O)cc1 | 21.7% (inactive)
Cc1ccc(C(=O)NNC(=O)c2ccncc2)cc1S(=O)(=O)N1CCCCC1 | 18% (inactive)
O=C(Cn1nc(C(=O)O)c2ccccc2c1=O)Nc1ccc(F)cc1 | 18.2% (inactive)
O=C(Nc1cccnc1)c1cccc(S(=O)(=O)N2CCCC2)c1 | 6.26% (inactive)
Cc1ccc(Cc2nc(-c3cccc(C)c3)no2)cc1 | -81.8% (active)
CCOC(=O)c1sc(NC(=O)c2sc(C)nc2C)nc1C | 1.24% (inactive)
Cc1ccsc1C(=O)OCC(=O)c1cc2ccccc2o1 | -88.1% (active)
Cc1ccc(OCc2cc(C(=O)N(C)CCc3ccccc3)no2)cc1C | 36% (inactive)
O=C(OCc1cn(-c2ccc(Cl)c(Cl)c2)nn1)c1ccccc1Cl | -28.4% (inactive)
O=C(Cc1ccc([N+](=O)[O-])cc1)Nc1ccc(C(=O)N2CCOCC2)cc1 | 31% (inactive)
Cc1ccc(-c2noc(CN3CCN(Cc4ccccc4)CC3)n2)cc1 | -10.7% (inactive)
Cc1c(NC(=O)C(C)OC(=O)c2c3c(nc4ccccc24)CCC(C)C3)c(=O)n(-c2ccccc2)n1C (stereo unspecified) | 5.39% (inactive)
Cc1ccc(C(=O)O)cc1N1C(=O)CCCC1=O | 28.2% (inactive)
C/C(=N\NC(=O)c1ccc(C)cc1)C1C(=O)c2ccccc2C1=O | 17% (inactive)
Oc1ccc2ccc3cccc[n+]3c2c1 | 42.1% (inactive)
CN(Cc1cccnc1)C(=O)c1cc(COc2ccc3ncccc3c2)on1 | 38.5% (inactive)
CCN(CC)c1ccc(NC(=O)c2ccc(=O)[nH]c2)cc1S(=O)(=O)Nc1ccc(OC)cc1 | 18.7% (inactive)
O=C(O)CCc1cccnc1 | 7.07% (inactive)
Cc1cc(C)n(CCNCc2c(C(=O)N3C[C@@H](C)O[C@@H](C)C3)nc3ccc(Cl)cn23)n1 | 11% (inactive)

SMILES | activity change
O=C(N/N=C/c1ccc([N+](=O)[O-])o1)c1cn(-c2ccccc2)nc1-c1ccc(F)cc1 | 7.69% (inactive)
CC(C)(C)c1cc(C(=O)N/N=C/c2ccc([N+](=O)[O-])s2)n[nH]1 | 16.7% (inactive)
O=C(Nc1ccccc1F)c1ccc2c(c1)OCO2 | -3.7% (inactive)
Cc1cc(C)c(C(N)=O)c(Cl)n1 | -0.00035% (inactive)
O=C(CSc1ncn[nH]1)N/N=C/c1ccc(F)cc1 | -5.64% (inactive)
NC(=O)CN1CCCC1c1ccc2c(c1)OCCO2 (stereo unspecified) | 22.1% (inactive)
CCN(CC)C(=O)CN(c1cccc(OC)c1)S(=O)(=O)c1ccc(C)cc1 | 9.13% (inactive)
O=C1COc2ccc(S(=O)(=O)Nc3ccc(OC(F)(F)F)cc3)cc2N1 | -94.2% (active)
Cc1ccc(CCCOC(=O)C[N+]2(C)CCCCC2)cc1 | 20.1% (inactive)
Cc1ccc(NC(=O)C2CC2c2ccccc2)cc1 (stereo unspecified) | -86.2% (active)
Cc1cc(C)nc(N/N=C/c2ccncc2)n1 | 10.7% (inactive)
COc1ccc(NC(=O)CSCc2ccc([N+](=O)[O-])cc2)cc1OC | 3.16% (inactive)
O=C(c1ccc(-c2ccccc2)cc1)C1CCCN(C(=O)c2cncs2)C1 (stereo unspecified) | -77.4% (active)
CC(Oc1ccc(-c2ccccc2)c(F)c1)c1ccn(S(=O)(=O)c2cccc3ccccc23)n1 (stereo unspecified) | 27.1% (inactive)
CCN(CC(=O)Nc1cccc(S(=O)(=O)N2CCCCC2)c1)Cc1ccccc1 | 24.8% (inactive)
Cc1ccccc1C(=O)Nc1ccc(N2CCCCCC2)cc1 | -80.7% (active)
CC(=O)Nc1ccc(NS(=O)(=O)c2ccc3c(c2)NC(=O)CC(=O)N3)cc1 | 6.21% (inactive)
COc1cccc(NC(=O)c2ccc(S(=O)(=O)N(C)C)cc2)c1 | 14.9% (inactive)
CCCOCC(O)CC(CC)C(=O)NNC(=S)Nc1ccccc1 (stereo unspecified) | 0.623% (inactive)
C=CCNC(=S)N/N=C/c1ccc(OCc2ccccc2)cc1 | 16.4% (inactive)
O=C(NCc1cccc(CNC(=O)Nc2cccc(O)c2)c1)Nc1cccc(O)c1 | 3.61% (inactive)
O=C(NC(=S)Nc1ccccc1C(=O)O)c1ccc(-c2ccc(Br)cc2)o1 | 9.83% (inactive)
CCCCCc1ccc(-c2cn(Cc3ccc4ccccc4c3)nn2)cc1 | 6.86% (inactive)
N/C(=N\OC(=O)CCc1ccccc1)c1cccnc1 | -85.7% (active)

SMILES | activity change
CN(C)c1ccc(/C=C/C(=O)c2ccc(O)cc2)cc1[N+](=O)[O-] | -93% (active)
O=C(COc1ncnc2ccccc12)NC(=O)NCc1ccccc1 | -86.9% (active)
O=C(/C=C/c1ccc2c(c1)OCO2)NCc1ccc(F)cc1 | -82.8% (active)
COc1cc(C(=O)NCc2ccncc2)cc(Br)c1OCc1ccccc1 | 36.8% (inactive)
CN(C(=O)CN1C(=O)S/C(=C\c2ccccc2F)C1=O)C1CCS(=O)(=O)C1 (stereo unspecified) | 34.2% (inactive)
O=S(=O)(Nc1ccccn1)c1ccc(Oc2ccccc2)cc1 | 21.1% (inactive)
COc1ccc(Cc2nnc(N/N=C/c3ccccc3O)[nH]c2=O)cc1OC | -86.4% (active)
Cc1cccc(N2CCN(S(=O)(=O)c3ccc(-c4cc(C)no4)s3)CC2C)c1 (stereo unspecified) | 7.14% (inactive)
CCCc1cc(=O)oc2c(C)c(OC(C)C(=O)NCC(O)c3ccccc3)ccc12 (stereo unspecified) | 23.7% (inactive)
Cc1cccc(OCCC(=O)Nc2ccccc2C(N)=O)c1 | 11.3% (inactive)
CCSc1nsc(NC(=O)Nc2ccccc2OC)n1 | 11.5% (inactive)
O=C(NC1CCN(C(=S)Nc2ccc(Cl)cc2)CC1)C1CCCCC1 | 16.7% (inactive)
CCCC1NC(=O)NC(C)=C1C(=O)OCC (stereo unspecified) | 2.55% (inactive)
N/C(=N\OC(=O)Cc1ccccc1[N+](=O)[O-])c1ccc(Br)cc1 | -5% (inactive)
Cc1cc(C)nc(N/N=C/c2ccc([N+](=O)[O-])o2)n1 | -83.7% (active)
Cc1ccc(Oc2cnn(-c3ccccc3)c(=O)c2Br)cc1 | -95.8% (active)
CCCCCCC12CCC(C(=O)O)(CC1)CC2 | 24.4% (inactive)
CCc1ccccc1NC(=O)CCOc1ccccc1 | 24.5% (inactive)
C=CCSc1nsc(NC(=O)Nc2cccc(C(C)=O)c2)n1 | -85% (active)
CCCc1ccc(OCCNC(=O)c2ccccc2Br)cc1 | 28.5% (inactive)
CC(=O)NC(CC(=O)Nc1cccc(S(=O)(=O)N2CCCC2)c1)c1ccccc1 (stereo unspecified) | 3.39% (inactive)
O=C(CCC(=O)c1cccs1)Nc1nc2ccccc2s1 | -87.3% (active)
Cc1cc(C)cc(NC(=O)COC(=O)c2cc(C)oc2C)c1 | -17% (inactive)
COc1ccc(C(=O)NNC(=S)NC(=O)c2ccccc2[N+](=O)[O-])cc1 | 34.4% (inactive)

SMILES | activity change
Cn1ccc(=NC=C(C#N)C#N)c2ccccc21 | 22.8% (inactive)
CC1COc2ccccc2N1C(=O)c1ccc(F)cc1 (stereo unspecified) | 25.4% (inactive)
O=C(NC(=O)N1CCSCC1)c1c(Cl)cccc1Cl | 19.3% (inactive)
CCc1ccc(S(=O)(=O)N/N=C\c2ccc([N+](=O)[O-])o2)cc1 | 28.2% (inactive)
N/C(=N\OC(=O)CCc1ccccc1)c1ccc(Cl)cc1 | 7.92% (inactive)
O=S(=O)(Nc1cccc(Oc2ccc(Cl)cc2)n1)c1ccc(F)cc1 | -97.1% (active)
CCN(CC)c1ccc(S(=O)(=O)N2CCCCC2)cc1NC(=O)C1=COCCO1 | 0.314% (inactive)
O=C1C2CCCN2C(=O)N1CCCCN1CCN(c2cccc(C(F)(F)F)c2)CC1 (stereo unspecified) | 12.2% (inactive)
C=CS(=O)c1sc(Cl)c(N2CCOCC2)c1[N+](=O)[O-] (stereo unspecified) | -83.3% (active)
CCCNC(=O)c1ccc(N2CCC3(CC2)CC(c2cccc(Br)c2)=NO3)c(NC(=O)c2ccco2)c1 | 20.3% (inactive)
CCOc1ccc(NC(=O)CC(Cc2ccc(Cl)cc2)C(=O)O)cc1 (stereo unspecified) | -20.6% (inactive)
CCNc1nc(NC(C)C)nc(OCCOC(=O)c2ccccc2)n1 | 23.7% (inactive)
COc1cccc(NC(=O)COc2cc(C)cc3oc(=O)cc(C)c23)c1 | 15.1% (inactive)
Cc1nn(CC(=O)Nc2ccc(F)cc2)c(=O)c2ccccc12 | -95.2% (active)
COC(=O)c1ccc(NC(=O)CSc2nnc(C3CC3)n2C)cc1 | 40.9% (inactive)
O=C(Cn1cnc2ccccc2c1=O)Nc1cccc(S(=O)(=O)N2CCCCC2)c1 | -81.4% (active)
CSCCC(NC(=O)c1ccco1)C(=O)Nc1cc(C)ccn1 (stereo unspecified) | 30% (inactive)
COC(=O)c1ccc(SCc2ccccc2)nc1 | -80.3% (active)
Cc1cc(C(=O)OCC(=O)Nc2ccc(F)c(F)c2)c(C)o1 | -93.5% (active)
COc1ccc(OCCC(=O)c2ccc(OC)cc2)cc1 | 30.2% (inactive)
Cc1c(CC(=O)N2CCN(C(=O)C3COc4ccccc4O3)CC2)c(=O)oc2c(O)c(O)ccc12 (stereo unspecified) | 10.9% (inactive)
C/C(CC1CC(C)(C)OC1=O)=N/Nc1nc(-c2ccccc2)cs1 (stereo unspecified) | 26.9% (inactive)
O=C(CCNS(=O)(=O)c1ccc(Br)s1)NCc1ccccc1Cl | 32.2% (inactive)
CCC(C)N(C(=O)COC(=O)C1C(C(=O)OC)=C(C)NC(C)=C1C(=O)OC)C1CCS(=O)(=O)C1 (stereo unspecified) | 18.1% (inactive)
